In PubChem BioAssay AID1508624 (National Center for Advancing Translational Sciences (NCATS), 2021):
Screen size: about 48,000 compounds; about 120 (0.25%) were called active. A call without a number means that no potency is given here. Inconclusive results (about 4%) are left out. Calls come from the whole dose curve; as a rule, active = well fitted activation curve with a large enough effect; inconclusive = small, poorly fitted or top-dose-only effect, or another doubt; inactive = no such curve, though single readings can be large or run the other way. The full list was thinned out, with actives kept by preference.

Assay: Primary qHTS for Identification of Small Molecule Activators of Huntingtin-Antisense Promoter Activity; note: nearly all actives have a fitted effect of over 55% in size
Conditions: HEK293 HTT-AS promoter firefly luciferase reporter, 24 h; series mostly up to 57.5 µM
Text: Assay Provider: Russell L. Margolis M.D.
Department Neurology, Johns Hopkins University School of Medicine, Baltimore, MD
Huntington's Disease (HD) is a neurodegenerative disorder caused by a CAG repeat expansion in exon 1 of huntingtin (HTT). While there are currently no disease-modifying treatments for HD, recent efforts have focused on development of nucleotide-based therapeutics to lower HTT expression. As an alternative to siRNA or oligonucleotide methods, we hypothesized that suppression of HTT expression might be accomplished by small molecules that either (1) directly decrease HTT expression by suppressing HTT promoter activity or (2) indirectly decrease HTT expression by increasing the promoter activity of HTT-AS, the gene antisense to HTT that appears to inhibit expression of HTT.
We developed and employed a high throughput screen for modifiers of HTT and HTT-AS promoter activity using luminescent reporter HEK293 cells; of the 52,041 compounds tested, we identified 898 replicable hits. We used a rigorous stepwise approach to assess compound toxicity and the capacity of the compounds to specifically lower huntingtin protein in 5 different cell lines, including HEK293 cells, HD lymphoblastoid cells, mouse primary neurons, HD iPSCs differentiated into cortical-like neurons, and HD hESCs. We found no compounds which were able to lower huntingtin without lowering cell viability in all assays, though the potential efficacy of a few compounds at non-toxic doses could not be excluded.
SEQUENCE No. (1, 2, 3, etc.); […] (e.g., Cells, Incubation, Reagent, etc.); VALUE and DESCRIPTION.
1; Reagent; 4 uL; 2,500 Hek293 luciferase reporter cells per wells
3; Compound; 23 nL; Control inhibitor / compound library
5; Reagent; 2.5 uL; Firefly Luc reagent; Dual-Glo Luciferase Reporter Assay System (Promega)
6; Time; 10 min; room temperature incubation
7; Detection; Luminescence; FLuc
NOTES (numbers refer to sequence above)
1; High-throughput screening, measuring luminescence from a Hek293 luciferase reporter, was performed in 1,536 well white-walled tissue-culture treated plates. 2,500 cells were plated in 4 µL of Opti-MEM per well using a Multidrop Combi Reagent Dispenser (ThermoFisher).
2; Assay plates were cultured for 24 hours.
3; Control inhibitor (PTC124; final concentration of 50 uM) and compound library (at final concentrations of 460 nM - 57.5 uM) were added to the assay plate using the Kalypsis Pintool Robotic System equipped with 1536 pinheads.
4; Cells were then incubated for 24 hours at 37 degrees C prior to luminescence measurements.
5; In all cases, luminescence was measured using the Dual-Glo Luciferase Reporter Assay System (Promega) following the manufacturer's instructions.
6; Room temperature incubation.
7; Luminescence signal was obtained using the PerkinElmer ViewLux plate reader. Results were normalized to vehicle control (0% activity) and zero RLU (-100% activity).
Potency is the fitted concentration of half-maximal effect.

Compound	activity change, positive = activation	Potency
Cc1nn(C(=O)c2c(F)cccc2F)c(C)c1S(=O)(=O)N1CCOCC1	inactive	–
Oc1ccccc1-c1nc2ccc(Cl)cn2c1Nc1ccc2c(c1)OCCO2	inactive	–
Cc1nnc(SCC(=O)NCc2ccccc2Cl)c2nn(-c3ccccc3)c(C)c12	inactive	–
CCOc1ccc(NC(=O)c2c(NC(=O)Cc3ccccc3)sc3c2CCC(C)C3)cc1 (configuration not stated)	inactive	–
COc1ccc(Cn2ccn(CC(=O)Nc3cc(C)ccc3C)c(=O)c2=O)cc1	inactive	–
CCCC(=O)N1CCN(c2nc3c(OC)ccc(C)c3s2)CC1	inactive	–
Cn1cc(S(=O)(=O)N2CCCCCC2)cc1C(=O)N1CCN(c2ccc(F)cc2)CC1	inactive	–
COc1cccc(-n2c(=O)c3c(C)c(C(=O)N(C)C)sc3n(CC(=O)NCCc3ccc(OC)c(OC)c3)c2=O)c1	inactive	–
CCc1ccc(C2C(C(=O)Nc3ccccc3)=C(C)Nc3c(C(=O)Nc4ccc(C)cc4)cnn32)cc1 (configuration not stated)	inactive	–
Cc1ccc(Cl)cc1N(C)C(=O)C1CCCN(c2ncnc3onc(-c4ccc(F)cc4)c23)C1 (configuration not stated)	inactive	–
COc1ccc(CNS(=O)(=O)c2cc3c4c(c2)CCN4C(=O)CC3)cc1	inactive	–
Cc1cc(Cl)ccc1OCC(=O)N(Cc1ccc(N(C)C)cc1)C1CCS(=O)(=O)C1 (configuration not stated)	inactive	–
CCOc1cc(CNC(=O)c2sc3ncnc(N(C)C4CCCCC4)c3c2C)ccc1OC	inactive	–
CC(Nc1ccc(-c2nc(-c3ccco3)no2)cc1[N+](=O)[O-])c1ccccc1 (configuration not stated)	inactive	–
CC[C@]12C=CCN3CC[C@@]4(c5cc([C@@]6(C(=O)OC)C[C@H]7C[C@@H](C(C)(F)F)CN(Cc8c6[nH]c6ccccc86)C7)c(OC)cc5N(C)[C@H]4[C@@](O)(C(=O)OC)[C@H]1OC(C)=O)[C@@H]32	inactive	–
Cc1ccc(C)c(N2C(=O)N(Cc3c(F)cccc3Cl)c3ccccc3S2(=O)=O)c1	inactive	–
COc1ccc(-c2c3c(=O)n(C)c(=O)n(C)c3c3c(C)nc4ccccc4n23)cc1	inactive	–
COc1cccc(NC(=O)N(Cc2cn(C)c3ccccc23)C2CCCCCC2)c1	inactive	–
O=C(c1ccc(C(F)(F)F)cc1)N1CCC(c2nc(-c3ccc(S(=O)(=O)N4CCCC4)cc3)no2)CC1	inactive	–
CCCNC(=O)C1CCN(c2nc3ccc(C)cc3[nH]2)CC1	inactive	–
Cc1ccc(-c2nnc(SCc3ccccc3C)o2)cc1	–	14.1 µM (active)

Compound	activity change, positive = activation	Potency
CC1CCN(c2nc3ccc(C(=O)N4CCN(c5ccccc5)CC4)cc3s2)CC1	inactive	–
Cc1ccc(C)c(OCC(=O)Nc2sc3c(c2C#N)CCCC3)c1C	-6.79% [at 11.5 µM, percent change from vehicle, -100% = no light] (inactive)	–
CCOC(=O)c1ccccc1NC(=O)c1nn(-c2ccc(OC)c(Cl)c2)c(=O)c2c1c1ccccc1n2C	inactive	–
COc1cccc(-n2cc(C(=O)NCc3cccc(Cl)c3)c3ccccc3c2=O)c1	inactive	–
Cc1cc(C)cc(OCC(=O)Nc2c(C(=O)c3ccccc3)oc3ccccc23)c1	inactive	–
CCCOC(=O)c1c(NC(=O)c2cc3nc(-c4ccc(OC)cc4)cc(C(F)(F)F)n3n2)sc2c1CCCC2	inactive	–
O=C(c1ccc(Br)cc1)N(Cc1cccs1)c1ccc(F)cc1	inactive	–
COc1ccc(-c2nc3c4ccccc4n(CC(=O)Nc4ccc(C(C)=O)cc4)c(=O)n3n2)cc1	inactive	–
CCn1c(=O)c(=O)n(CC)c2cc(N3CCCCC3)c(NC(=O)c3ccc(Cl)cc3)cc21	inactive	–
COc1ccc(Cl)cc1NC(=O)CSc1nc2ccccc2c2nc(-c3ccccc3)nn12	inactive	–
COc1cc(NC(=O)CN2CCN(S(=O)(=O)c3ccc(Br)cc3)CC2)cc(OC)c1	inactive	–
CC(C)CCNC(=O)CSc1nc2ccccc2nc1Cc1ccc(Cl)cc1	inactive	–
O=C(NCC(c1ccc(Cl)cc1)N1CCOCC1)c1ccccc1F (configuration not stated)	inactive	–
CCOC(=O)c1c(NC(=O)Cc2coc3ccc(CC)cc23)sc2c1CCC2	inactive	–
Cc1cc(C)cc(NC(=O)Cn2nc(N3CCN(c4ccccc4)CC3)ccc2=O)c1	inactive	–
CCCN(CCC)S(=O)(=O)c1ccc(C(=O)Nc2sc3c(c2C(=O)OC)CCN(CC)C3)cc1	inactive	–
CCOc1ccccc1C(=O)NCc1ccc2c(c1)CCN2C(=O)c1ccc(F)cc1	inactive	–
CCCC(=O)Nc1cc(C(=O)NCc2ccc(OC)cc2)ccc1S(=O)(=O)c1ccc(Cl)cc1	inactive	–
CCCOc1ccc(-c2cccc(NS(=O)(=O)c3ccccc3)c2)nn1	inactive	–
COc1ccc(-n2c(=O)c3sc4ccccc4c3n(CC(=O)Nc3cccc(C)c3)c2=O)cc1	inactive	–
CC(C)CNc1ccnc(NCc2csc(-c3ccccc3)n2)n1	inactive	–

Compound	activity change, positive = activation	Potency
Cc1cc2c(cc1S(=O)(=O)CCC(=O)Nc1ccc(OC(F)(F)F)cc1)OCC(=O)N2	inactive	–
Cc1c(-c2nsc(NC(=O)c3cccc(Cl)c3)n2)nnn1-c1ccccc1C(F)(F)F	inactive	–
O=C(Nc1nc2ccc(F)cc2s1)c1nc(SCc2ccccc2F)ncc1Cl	inactive	–
CCOc1ccc(N(CC)S(=O)(=O)N2CCCC(C(=O)NCc3ccc(SC)cc3)C2)cc1 (configuration not stated)	inactive	–
Cc1cccc(C(=O)N2CCc3cc(CNC(=O)Cc4ccc(F)cc4)ccc32)c1	inactive	–
CCOc1ccc(CNC(=O)c2ccc3c(c2)nnn3C2CCCC2)cc1	inactive	–
Cc1ccc(C(=O)Nc2cc3c(cc2N2CCCC2)n(C)c(=O)c(=O)n3C)cc1	inactive	–
O=C(C1CC1)N1CCc2cc(Br)cc(S(=O)(=O)N3CCN(c4ccccc4F)CC3)c21	inactive	–
COc1ccc(-c2nc3sc(CCNC(=O)C(C)(C)C)c(C)n3n2)cc1	inactive	–
O=C(NC1CC(=O)N(c2ccc(F)cc2)C1)c1cccs1 (configuration not stated)	inactive	–
COC(=O)c1cc(Cl)c(NC(C)=O)cc1OC	inactive	–
Cc1ccc(C)c(Cn2c(C(=O)O)c(CNCc3cccs3)c3ccccc32)c1	inactive	–
Cc1ccc(NC(=O)CSc2nc3c([nH]c4ccccc43)c(=O)n2-c2ccccc2)cc1Cl	inactive	–
CSc1nc(Nc2ccc(F)cc2)cc(-c2ccccc2)n1	inactive	–
COc1ccc(OC)c(-c2noc(N3CCN(c4cc(Cl)ccc4C)CC3)n2)c1	inactive	–
Cc1ccc(-c2noc(-c3nnn(-c4cccc(C(F)(F)F)c4)c3N)n2)cc1	inactive	–
COc1ccc(C(=O)Nc2ccc(-n3nncc3-c3ccccc3)cc2)cc1OC	inactive	–
Cn1c(=O)c(=O)n(C)c2cc(NC(=O)c3ccccc3Br)ccc21	inactive	–
CC(=O)N1CCCc2cc(S(=O)(=O)N3CCC(C(=O)NCc4ccc(F)cc4)CC3)ccc21	inactive	–
Cc1ccc(CNC(=O)Cn2c(=O)ccc3cc(S(=O)(=O)N4CCCC4)ccc32)cc1	inactive	–
